The values that follow come from PubChem BioAssay (Tox21).

Records with an inconclusive call do not appear. A number with no mark means an inactive call. The call rests on the fitted dose curve; in most records, active means well fitted activation curve with a large enough effect in the repeat runs; inconclusive means weak or mixed curves; inactive means flat fitted curve, though single readings scatter.
On the % scale 0 is the no-effect control and ±100 the full control effect.

The assay can be described thus: A CellTox Green Cytotoxicity Assay to monitor cytotoxicity in HEK293 cells - 8 hour (AID 1224884). Further: nearly all actives have a fitted effect of over 35% in size. As to conditions: CellTox Green fluorescence; series mostly up to 76.8 µM; cytotoxicity increase: at the top concentration. From the text: National Center for Advancing Translational Sciences [NCATS]
NIH Chemical Genomics Center [NCGC]
U.S. Environmental Protection Agency [EPA]
National Institutes of Environmental Health Sciences [NIEHS]
National Toxicology Program [NTP]
Cell-based models are critical for drug discovery. Determining the natural cytotoxic effects resulting from test compounds is an essential research activity. A CellTox Green Cytotoxicity Assay to monitor cytotoxicity in real time of continues cell culture during 40 hours of the compound treatment was used to screen Tox21 10K library compounds in Hek293 cells. CellTox Green Cytotoxicity Assay is a nonlytic, homogeneous, biofluorescent method to measure cytotoxicity in cell culture after experimental manipulation. The assay system uses a proprietary asymmetric cyanine dye that is excluded from viable cells but preferentially stains the dead cell's DNA. […] Viable cells produce no appreciable increases in fluorescence. Therefore, the fluorescence signal produced by the binding interaction with dead cell DNA is proportional to cytotoxicity.
The mixture of Hek293 cell suspension and reagents were dispensed at 600cells/6 ul/well in 1536-well tissue culture treated black solid bottom plates using a Multidrop dispenser. After the assay plates were incubated at a 37 C/5% CO2 incubator for 5 hours, 23 nL of compounds dissolved in DMSO, positive and negative controls was transferred to the assay plate by a pintool work station. The plates were incubated at 37 C for 40 hours. The fluorescence intensity were measured at 0h, 8h, 16h, 24h, 32h and 40h time points using ViewLux plate reader during compound treatment.
In the case of `Cc1cc(C(=O)O)ccc1[N+](=O)[O-]`, the “cytotoxicity increase” value is 0.28%.

Take `C#Cc1cccc(Nc2ncnc3cc(OCCOC)c(OCCOC)cc23)c1`: the “cytotoxicity increase” value was 4.14% [at 35.3 µM].

Regarding `C[Si](C)(CCCN)O[Si](C)(C)CCCN`, the “cytotoxicity increase” value is -6.03%.

In the case of `Cc1cccc(C)c1OCC(=O)N[C@@H](Cc1ccccc1)[C@@H](O)C[C@H](Cc1ccccc1)NC(=O)[C@H](C(C)C)N1CCCNC1=O`, the “cytotoxicity increase” value was -0.296% [at 35.3 µM].

Consider `O=C(Nc1ccccc1)c1ccccc1O`, for which the “cytotoxicity increase” value is 19.3%.

On to `O=C(CS)Nc1ccccc1`, for which the “cytotoxicity increase” value is -1.15% [at 35.3 µM].

As to `CCCCCCCN`, the “cytotoxicity increase” value was -9.98%.

As for `OCc1cc(C(O)CNCCCCCCOCCCCc2ccccc2)ccc1O` (stereo not given), the “cytotoxicity increase” value was 2.9% [at 35.3 µM].

As for `CC1=CCCC(C)(C)C12CCC(C)O2` (stereo not given), the “cytotoxicity increase” value is 15.3%.

As for `CCOC(=O)COC(=O)c1cc(Oc2ccc(C(F)(F)F)cc2Cl)ccc1[N+](=O)[O-]`, the “cytotoxicity increase” value is 13.5%.

With `CCCOC(C(=O)OC1CCN(C)CC1)(c1ccccc1)c1ccccc1`, the “cytotoxicity increase” value was 21.6% [at 35.3 µM].

As to `O=C1CCCCCCCCCCCC(=O)OCCO1`, the “cytotoxicity increase” value is 0.877%.

As for `CCC(C)O` (stereo not given), the “cytotoxicity increase” value was -5.95%.

Take `COc1cc2nc(N3CCN(C(=O)C4COc5ccccc5O4)CC3)nc(N)c2cc1OC` (stereo not given): the “cytotoxicity increase” value was -18% [at 35.3 µM].

Regarding `c1ccc(C(O[C@H]2CCCN(CCc3ccc4c(c3)OCO4)C2)c2ccccc2)cc1`, the “cytotoxicity increase” value is -15.5% [at 35.3 µM].

`CCOc1ccc(O)cc1`: the “cytotoxicity increase” value was -10.7%.

Turning to `Cc1oc2c(NC(=O)c3c(Cl)cccc3Cl)cccc2c1C(C)(C)O`, the “cytotoxicity increase” value is 0.478%.

Regarding `C/C(=C(\CCOP(=O)(O)O)SC(=O)c1ccccc1)N(C=O)Cc1cnc(C)nc1N`, the cytotoxicity increase is -3.85% [at 6.97 µM].

Take `N=c1ccn2c(n1)O[C@H]1[C@H](O)[C@@H](CO)O[C@H]12`: the “cytotoxicity increase” value was -13%.

For `COc1ccc(C(=O)Nc2nc3ccccc3c(NCc3ccccc3)c2C#N)cc1`, the “cytotoxicity increase” value was -5.21%.

In the case of `OC(C#CCN1CCCC1)(c1ccccc1)c1ccccc1`, the “cytotoxicity increase” value is 2.34% [at 35.3 µM].

For the compound `CCC(C)(C)CC`, the “cytotoxicity increase” value is -3.55%.

`COC(=O)c1ccc(I)cc1S(=O)(=O)NC(=O)Nc1nc(C)nc(OC)n1`: the “cytotoxicity increase” value was -1.83%.

As to `COc1ccnc(CS(=O)c2nc3ccc(OC(F)F)cc3[nH]2)c1OC` (stereo not given), the “cytotoxicity increase” value was -24.1% [at 35.3 µM].

On to `CC(C)CC(=O)C1C(=O)c2ccccc2C1=O`, for which the “cytotoxicity increase” value was 6.6%.

Regarding `CC(COCCO)OCCO` (stereo not given), the “cytotoxicity increase” value was -0.344%.

As to `CCCCC(=O)OCC(=O)[C@H]1[C@H](C)C[C@H]2[C@@H]3C[C@H](F)C4=CC(=O)C=C[C@]4(C)[C@@]3(F)[C@@H](O)C[C@@]21C`, the “cytotoxicity increase” value is 1.68% [at 35.3 µM].

Regarding `Nc1ncn([C@H]2C[C@H](O)[C@@H](CO)O2)c(=O)n1`, the “cytotoxicity increase” value was -1.96% [at 35.3 µM].

On to `CCCCC/C=C\C/C=C\CCCCCCCC(=O)NC(C)c1ccccc1` (stereo not given), for which the “cytotoxicity increase” value is -14.4% [at 35.3 µM].

As for `O[C@@H](COc1cccc2ncccc12)CN1CCN(C2c3ccccc3[C@@H]3[C@H](c4ccccc42)C3(F)F)CC1` (stereo not given in full), the “cytotoxicity increase” value was 1.65% [at 35.3 µM].

`CCCCCCOC(=O)NC(=N)c1ccc(NCc2nc3cc(C(=O)N(CCC(=O)OCC)c4ccccn4)ccc3n2C)cc1`: the “cytotoxicity increase” value is -0.994% [at 35.3 µM].

Consider `CCOC(=O)NCCOc1ccc(Oc2ccccc2)cc1`, for which the “cytotoxicity increase” value is 8.9%.

As to `CCOCC(O)COc1ccc(NC(=O)CC[S+](C)C)cc1` (stereo not given), the “cytotoxicity increase” value is 5.19% [at 35.3 µM].

As to `CCCCC(CC)CN1C(=O)C2C3C=CC(C3)C2C1=O` (stereo not given), the “cytotoxicity increase” value is 23.4%.

Take `CN1Cc2cc(C(=O)N3CCC(C4CCNCC4)CC3)ccc2NC(CC(=O)O)C1=O` (stereo not given): the “cytotoxicity increase” value is -1.59% [at 35.3 µM].

Regarding `Cc1ncc(CO)c(C=O)c1O`, the “cytotoxicity increase” value is -7.2% [at 35.3 µM].

As for `CN(C)C(=O)NC1(c2ccccc2)CCN(CC[C@@]2(c3ccc(F)c(F)c3)CN(C(=O)c3ccccc3)CCO2)CC1`, the “cytotoxicity increase” value is -8.39%.

For the compound `COc1cc2nc(Cl)nc(N)c2cc1OC`, the “cytotoxicity increase” value is -10.5% [at 35.3 µM].

In the case of `CCCCOC(=O)CCCCCCCC(=O)OCCCC`, the “cytotoxicity increase” value is -1.35%.

In the case of `COc1ccc(C(=O)N2CCN(CC(=O)N3CCOCC3)CC2)cc1`, the “cytotoxicity increase” value is -6.56% [at 35.3 µM].
